# Values joined by “and” are separate entries in the source; they are usually repeats but may differ in a detail not shown here. Identical values can stand only once. This is part of a sample that, as a whole, favours compounds with a hit. Of some 83,000 tested, about 20% had one in any assay.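 Results are percent growth after 48 hours of single-concentration exposure. 100 means growth as in untreated cells, lower positive values show inhibition; negative values down to -100 show cell death.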 Values without a mark were called inactive. Active and inactive are the calls of the source. Rule for the calls: active = growth percent below 10; inactive = the rest.
# Key:
# Assay in all cases: NCI-60 one-dose screen, 48 h (100 = growth as untreated, 0 = no growth, -100 = all killed)
# [1] = tested on: HCT-15 colon
# [2] = tested on: HT29 colon
# [3] = tested on: SNB-75 CNS
# [4] = tested on: SNB-19 CNS
# [5] = tested on: U251 CNS
# [6] = tested on: PC-3 prostate
# [7] = tested on: SK-MEL-5 melanoma
# [8] = tested on: UACC-62 melanoma
# [9] = tested on: LOX IMVI melanoma
# [10] = tested on: SK-MEL-28 melanoma
# [11] = tested on: SK-MEL-2 melanoma
# [12] = tested on: EKVX NSCLC
# [13] = tested on: SN12C renal
# [14] = tested on: UO-31 renal
# [15] = tested on: TK-10 renal
# [16] = tested on: ACHN renal
# [17] = tested on: CAKI-1 renal
# [18] = tested on: A498 renal
# [19] = tested on: CCRF-CEM leukemia
# [20] = tested on: MOLT-4 leukemia
smiles,measurement,setting,value
COc1cc(CNC(=O)CCCC/C=C/C(C)C)ccc1OCc1cn(-c2ccc([N+](=O)[O-])cc2)nn1,growth,[1]; 10 µM unless noted,96.2%
same,growth,[2]; 10 µM unless noted,98.1%
same,growth,[3]; 10 µM unless noted,83.9%
same,growth,[4]; 10 µM unless noted,97.4%
same,growth,[5]; 10 µM unless noted,86.4%
same,growth,[6]; 10 µM unless noted,78%
same,growth,[7]; 10 µM unless noted,76.1%
same,growth,[8]; 10 µM unless noted,69.3%
same,growth,[9]; 10 µM unless noted,89.5%
same,growth,[10]; 10 µM unless noted,102%
same,growth,[11]; 10 µM unless noted,92%
same,growth,[12]; 10 µM unless noted,75.3%
same,growth,[13]; 10 µM unless noted,91.7%
same,growth,[14]; 10 µM unless noted,60.6%
same,growth,[15]; 10 µM unless noted,92.7%
same,growth,[16]; 10 µM unless noted,90.7%
same,growth,[17]; 10 µM unless noted,96.7%
same,growth,[18]; 10 µM unless noted,82%
same,growth,[19]; 10 µM unless noted,84.9%
same,growth,[20]; 10 µM unless noted,79.3%
CN(C)CCNc1ncc(F)c(-c2cnc3cc(-c4cnn(C)c4)ccn23)n1,growth,[1]; 0.005 µM,99.2%
same,growth,[1]; 30 µM,31.2%
same,growth,[2]; 0.005 µM,99.7%
same,growth,[2]; 30 µM,42.8%
same,growth,[3]; 0.005 µM,100%
same,growth,[3]; 30 µM,50%
same,growth,[4]; 0.005 µM,97%
same,growth,[4]; 30 µM,73.4%
same,growth,[5]; 0.005 µM,96.3%
same,growth,[5]; 30 µM,75.9%
same,growth,[6]; 0.005 µM,103%
same,growth,[6]; 30 µM,44.9%
same,growth,[7]; 10 µM unless noted,101% [0.005 µM]
same,growth,[8]; 0.005 µM,98%
same,growth,[8]; 30 µM,82.7%
same,growth,[9]; 0.005 µM,98.6%
same,growth,[9]; 30 µM,19.9%
same,growth,[10]; 0.005 µM,105%
same,growth,[10]; 30 µM,96.7%
same,growth,[11]; 0.005 µM,109%
same,growth,[11]; 30 µM,64.6%
same,growth,[12]; 0.005 µM,97%
same,growth,[12]; 30 µM,70.1%
same,growth,[13]; 0.005 µM,98.4%
same,growth,[13]; 30 µM,30.7%
same,growth,[14]; 0.005 µM,94%
same,growth,[14]; 30 µM,17.1%
same,growth,[15]; 0.005 µM,105%
same,growth,[15]; 30 µM,56.4%
same,growth,[16]; 0.005 µM,96.7%
same,growth,[16]; 30 µM,15.5%
same,growth,[17]; 0.005 µM,99.5%
same,growth,[17]; 30 µM,15.5%
same,growth,[18]; 0.005 µM,99%
same,growth,[18]; 30 µM,41.9%
same,growth,[19]; 0.005 µM,101%
same,growth,[19]; 30 µM,14.1%
same,growth,[20]; 0.005 µM,104%
same,growth,[20]; 30 µM,1.39% (active)
CC(=O)/C=C/c1ccc(N(CCO)Cc2ccc(C(C)(C)C)cc2)cc1,growth,[1]; 10 µM,62.5%
same,growth,[1]; 100 µM,-83% (active)
same,growth,[2]; 10 µM,59.4%
same,growth,[2]; 100 µM,-81.5% (active)
same,growth,[3]; 10 µM,76.3%
same,growth,[3]; 100 µM,-92.3% (active)
same,growth,[4]; 10 µM,102%
same,growth,[4]; 100 µM,-89.9% (active)
same,growth,[5]; 10 µM,75.9%
same,growth,[5]; 100 µM,-100% (active)
same,growth,[6]; 10 µM,66%
same,growth,[6]; 100 µM,-90.3% (active)
same,growth,[7]; 10 µM,70%
same,growth,[7]; 100 µM,-99.5% (active)
same,growth,[8]; 10 µM,76.5%
same,growth,[8]; 100 µM,-86.3% (active)
same,growth,[9]; 10 µM,62.4%
same,growth,[9]; 100 µM,-100% (active)
same,growth,[10]; 10 µM,89.1%
same,growth,[10]; 100 µM,-90.7% (active)
same,growth,[11]; 10 µM,93.3%
same,growth,[11]; 100 µM,-75.2% (active)
same,growth,[12]; 10 µM,57.4%
same,growth,[12]; 100 µM,-86.5% (active)
same,growth,[13]; 10 µM,73%
same,growth,[13]; 100 µM,-86.4% (active)
same,growth,[14]; 10 µM,47.2%
same,growth,[14]; 100 µM,-100% (active)
same,growth,[15]; 10 µM,96.7%
same,growth,[15]; 100 µM,-96.7% (active)
same,growth,[16]; 10 µM unless noted,80.5%
same,growth,[18]; 10 µM,78.6%
same,growth,[18]; 100 µM,-98.3% (active)
same,growth,[19]; 10 µM unless noted,-47.9% [100 µM] (active)
same,growth,[20]; 10 µM,54%
same,growth,[20]; 100 µM,-47.4% (active)
CCCCCCCCCCCCCCCCCCOc1cccc(CC(=O)OCC[N+](CC)(CC)CC)c1,growth,[1]; 10 µM unless noted,81.3%
same,growth,[2]; 10 µM unless noted,64.5%
same,growth,[3]; 10 µM unless noted,61.9%
same,growth,[4]; 10 µM unless noted,38.3%
same,growth,[5]; 10 µM unless noted,37.6%
same,growth,[6]; 10 µM unless noted,55.4%
same,growth,[7]; 10 µM unless noted,29.8%
same,growth,[8]; 10 µM unless noted,63%
same,growth,[9]; 10 µM unless noted,56.5%
same,growth,[10]; 10 µM unless noted,92.8%
same,growth,[11]; 10 µM unless noted,84%
same,growth,[12]; 10 µM unless noted,77.7%
same,growth,[13]; 10 µM unless noted,42.8%
same,growth,[14]; 10 µM unless noted,86.4%
same,growth,[15]; 10 µM unless noted,67.5%
same,growth,[16]; 10 µM unless noted,90%
same,growth,[17]; 10 µM unless noted,62.7%
same,growth,[18]; 10 µM unless noted,89.3%
same,growth,[19]; 10 µM unless noted,32.5%
same,growth,[20]; 10 µM unless noted,72%
Cc1nc2cccc(NCCCCC(=O)NO)c2c(=O)n1-c1ccccc1,growth,[1]; 10 µM unless noted,71.6%
same,growth,[2]; 10 µM unless noted,52.1%
same,growth,[3]; 10 µM unless noted,45.1%
same,growth,[4]; 10 µM unless noted,65.5%
same,growth,[5]; 10 µM unless noted,70.2%
same,growth,[6]; 10 µM unless noted,63%
same,growth,[7]; 10 µM unless noted,34.9%
same,growth,[8]; 10 µM unless noted,31.8%
same,growth,[9]; 10 µM unless noted,75.8%
same,growth,[10]; 10 µM unless noted,58.3%
same,growth,[11]; 10 µM unless noted,55.9%
same,growth,[12]; 10 µM unless noted,63.8%
same,growth,[13]; 10 µM unless noted,69.8%
same,growth,[14]; 10 µM unless noted,56.6%
same,growth,[15]; 10 µM unless noted,37.1%
same,growth,[16]; 10 µM unless noted,54.3%
same,growth,[17]; 10 µM unless noted,55.6%
same,growth,[18]; 10 µM unless noted,48.5%
same,growth,[19]; 10 µM unless noted,25.3%
same,growth,[20]; 10 µM unless noted,25.1%
CC(C)(C)CC(N)=O,growth,[1]; 10 µM unless noted,94.9%
same,growth,[2]; 10 µM unless noted,102%
same,growth,[3]; 10 µM unless noted,96.4%
same,growth,[4]; 10 µM unless noted,101%
same,growth,[5]; 10 µM unless noted,95.1%
same,growth,[6]; 10 µM unless noted,97.9%
same,growth,[7]; 10 µM unless noted,94.1%
same,growth,[8]; 10 µM,103%
same,growth,[8]; 100 µM,79.5% and 18.4%
same,growth,[9]; 10 µM unless noted,98.1%
same,growth,[10]; 10 µM unless noted,102%
same,growth,[11]; 10 µM unless noted,102%
same,growth,[13]; 10 µM unless noted,102%
same,growth,[14]; 10 µM unless noted,104%
same,growth,[15]; 10 µM,100%
same,growth,[15]; 100 µM,105% and 103%
same,growth,[16]; 10 µM unless noted,96.9%
same,growth,[17]; 10 µM unless noted,94.4%
same,growth,[18]; 10 µM unless noted,90.7%
same,growth,[19]; 10 µM unless noted,102%
same,growth,[20]; 10 µM unless noted,108%

# Reference: PubChem BioAssay (NCI)
